In all, about 1,000 compounds were measured (“relative growth recovery (pomalidomide 10 uM = 100%, DMSO = 0%)”: median about -1.6, highest 2% from about 21 on). The sample holds the highest values, similar compounds and a random draw of the others, so the mix is not that of the screen.
Tested on: HEK293FT dCK*-IKZF1
Experiment: relative growth recovery (pomalidomide 10 uM = 100%, DMSO = 0%); higher = more growth rescue (IKZF1 fusion degradation)
Conditions: compound concentration: 5 uM; AraC concentration: 0.3 uM; overnight pretreatment + 4 days AraC
Protocol: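 Growth recovery screen of the molecular-glue-like (Specs) library. HEK293FT cells expressing a dCK*-IKZF1 fusion (primary) or dCK* alone (counter) were pretreated overnight with compound at 5 uM, then given 0.3 uM AraC for 4 days. Hoechst nuclei were counted by imaging. Primary: normalised to pomalidomide (100%) and DMSO (0%), mean of 2 replicates. Counter: normalised to no-AraC (100%) and AraC+DMSO (0%), single replicate.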

SMILES | relative growth recovery [%]
O=C(O)CCOCCNc1cccc2c1C(=O)N(C1CCC(=O)NC1=O)C2=O (centres undefined) | -5.19
Cc1cnc(Nc2cccc(C(C(=O)N(C)C)C3CCN(C(=O)[C@H](CC(C)C)NC(=O)OC(C)(C)C)CC3)n2)s1 (some centres undefined) | 3.71
Cc1cnc(Nc2cccc(C3CCN(C(=O)CC4CCCCC4)CC3)n2)s1 | -13.5
Cc1cc(C)c(C(=O)Nc2ccc(S(=O)(=O)Nc3cc(C)nc(C)n3)cc2)c(C)c1 | -1.16
CC(=O)Nc1cccc(-c2csc(Nc3cccc(C)n3)n2)c1 | 5.18
Cc1csc(Nc2cccc(C3CCCN3C(=O)CC3CC(C)(C)NC(C)(C)C3)n2)n1 (centres undefined) | -0.835
O=C(O)COCCOCCNc1cc2c(cc1F)C(=O)N(C1CCC(=O)NC1=O)C2=O (centres undefined) | -7.7
CCCN1CC(C(=O)N2CCC(c3cccc(Nc4ncc(C)s4)n3)CC2)CC1=O (centres undefined) | -5.35
O=C(C1CCCCC1)N1CCC(Cc2cccc(Nc3nccs3)n2)CC1 | 4.47
Cc1nc(Nc2cccc(C3CN(C(=O)CCc4c(C)n[nH]c4C)CCO3)n2)sc1C (centres undefined) | -0.835
Cc1cc(Cl)ccc1OCC(=O)Nc1ccc(S(=O)(=O)Nc2ncccn2)cc1 | -2.19
Cc1cc(NS(=O)(=O)c2ccc(NC(=O)c3ccccc3C)cc2)nc(C)n1 | -1.93
Cc1cnc(Nc2cccc(C3CN(C(=O)C4CCCCC4)CCO3)n2)s1 (centres undefined) | -11.7
COCC(=O)N1CCCC1c1cccc(Nc2nc(C)cs2)n1 (centres undefined) | -7.27
Cc1csc(Nc2cccc(C3CN(C(=O)CCn4ncc5ccccc54)CCO3)n2)n1 (centres undefined) | 18.8
CN1CCN(CC(=O)N2CCC(c3cccc(Nc4ncc(-c5ccccc5)s4)n3)CC2)CC1 | -17.9
Cc1ccc(Oc2ccc(N3C(=O)c4ccc(Oc5ccc(N)cc5)cc4C3=O)cc2)cc1C | -8.53
Cc1cc(NS(=O)(=O)c2ccc(NC(=O)CCCOc3ccc(Cl)cc3)cc2)nc(C)n1 | -1.54
COc1cc(NS(=O)(=O)c2ccc(NC(=O)COc3ccc(C)cc3)cc2)nc(OC)n1 | 1.75
CCOc1cc(C(=O)Nc2ccc(S(=O)(=O)Nc3ncccn3)cc2)cc(OCC)c1OCC | 0.09
Cc1ccnc(NS(=O)(=O)c2ccc(NC(=O)Cc3ccc(Cl)cc3)cc2)n1 | 2.92
COCCC(=O)N1CCC(c2cccc(Nc3ncc(C)s3)n2)CC1 | -3.65

SMILES | relative growth recovery [%]
COCCOCC(=O)Nc1ccc(S(=O)(=O)Nc2cc(C)nc(C)n2)cc1 | -1.1
CC(=O)N1CCCC(c2csc(Nc3ccccn3)n2)C1 (centres undefined) | -1.67
Cc1ccnc(Nc2nc(-c3sc(NC(=O)c4ccccc4)nc3C)cs2)c1 | 111
Cc1cnc(Nc2cccc(C3CN(C(=O)C4CCOC4)CCO3)n2)s1 (centres undefined) | -8.06
CC(=O)NC1(CC(=O)N2CCC(c3cccc(Nc4ncc(C)s4)n3)CC2)CCCCC1 | -11.7
CC(Oc1ccccc1)C(=O)Nc1ccc(S(=O)(=O)Nc2ncccn2)cc1 (centres undefined) | -0.515
Cc1ccc(C(=O)Nc2ccc(S(=O)(=O)Nc3cc(C)nc(C)n3)cc2)cc1 | -1.57
Cc1nn(C)c(C)c1/C=C/C(=O)N1CCC(c2cc3ccccc3c(Nc3nccs3)n2)CC1 | 51.1
Cc1ccc(/C=C/C(=O)Nc2ccc(S(=O)(=O)Nc3ncccn3)cc2)cc1 | -2.17
Cc1cc(C)nc(NS(=O)(=O)c2ccc(NC(=S)NC(=O)c3ccc(F)c(F)c3)cc2)n1 | -2.13
Cc1ccnc(NS(=O)(=O)c2ccc(NC(=O)c3ccc4c(c3)OCO4)cc2)n1 | 0.925
C[C@@H](N)C(=O)N1CCC(CO)(c2cccc(Nc3ncc(-c4ccccc4)s3)n2)CC1 | -18.2
Cc1cc(C)nc(NS(=O)(=O)c2ccc(NC(=O)CSc3nc4c(cc3C#N)CCC4)cc2)n1 | -6.17
Cc1ccc2[nH]nc(C(=O)N3CCCC3c3cccc(Nc4nc(C)cs4)n3)c2c1 (centres undefined) | -0.105
COc1ccc(Cl)cc1C(=O)Nc1ccc(S(=O)(=O)Nc2nccc(C)n2)cc1 | -1.7
O=C(Nc1ccc(S(=O)(=O)Nc2ncccn2)cc1)C(F)(F)F | 12.6
Cc1cnc(Nc2cccc(C3CN(C(=O)COc4ccccc4)CCO3)n2)s1 (centres undefined) | -5.58
Cc1cc(Cl)ccc1OC(C)C(=O)Nc1ccc(S(=O)(=O)Nc2ccccn2)cc1 (centres undefined) | 0.47
CC(C)(N)C(=O)N1CCC(CO)(c2cccc(Nc3ncc(-c4ccccc4)s3)n2)CC1 | -19.1
O=C1CCC(N2C(=O)c3ccc(C(=O)O)cc3C2=O)C(=O)N1 (centres undefined) | -0.47
CCCCc1cnc(Nc2cccc(C3CCN(C(=O)C(C)(C)NC(=O)OC(C)(C)C)CC3)n2)s1 | -15.7
CC(=O)Nc1ccc(S(=O)(=O)Nc2ncccn2)cc1 | -3.27

SMILES | relative growth recovery [%]
Cc1ccc(Nc2nc(C3CCCN(C(=O)/C=C/c4csc(C)n4)C3)cs2)nc1 (centres undefined) | 31.5
Cc1cnc(Nc2cccc(C3CCN(C(=O)CCn4ncc5ccccc54)CC3)n2)s1 | -1.66
Cc1cnc(Nc2cccc(C3CN(C(=O)C4CCCC4)CCO3)n2)s1 (centres undefined) | -12.3
O=C(Nc1ccc(S(=O)(=O)Nc2ncccn2)cc1)c1ccc2c(c1)OCO2 | -3.11
Cn1nccc1/C=C/C(=O)N1CCCC(c2csc(Nc3ccccn3)n2)C1 (centres undefined) | 40.9
Cc1ccnc(NS(=O)(=O)c2ccc(NC(=O)c3ccccc3C)cc2)n1 | -1.84
COc1ccc2[nH]c(SCC(=O)Nc3ncccn3)nc2c1 | 1.53
Cc1ccnc(NS(=O)(=O)c2ccc(NS(=O)(=O)c3ccc(F)cc3)cc2)n1 | -0.59
Cc1ccc(N2C(=O)c3ccc(Oc4ccc(N)cc4)cc3C2=O)cc1 | -1.57
CC(=O)N1CCCC1c1csc(Nc2ccccn2)n1 (centres undefined) | -4.06
Cc1nc(Nc2cccc(C3CCCN3C(=O)CCOc3cccc(F)c3)n2)sc1C (centres undefined) | 8.19
Cc1csc(Nc2cccc(C3CCCN3C(=O)c3ccc4[nH]c(C(C)C)nc4c3)n2)n1 (centres undefined) | 36.3
COc1ccc(CCC(=O)N2CCOC(c3cccc(Nc4nc(C)cs4)n3)C2)cc1 (centres undefined) | 32.4
CC(=O)N1CCCC(c2csc(Nc3ccc(C)cn3)n2)C1 (centres undefined) | -5.95
O=C(Cc1cccs1)Nc1ccc(Oc2ccc3c(c2)C(=O)N(c2ccc(O)cc2)C3=O)cc1 | -1.26
O=C(Nc1ccc(S(=O)(=O)Nc2ncccn2)cc1)c1ccc([N+](=O)[O-])cc1 | -0.33
O=C(/C=C/c1ccco1)N1CCCC(c2csc(Nc3ccccn3)n2)C1 (centres undefined) | 18.9
COc1ccc(NC(=O)CN2CCC(c3cccc(Nc4nc(C)cs4)n3)CC2)cc1 | 32.9
CCCc1cnc(Nc2cccc(C3CCN(C(=O)C4CCCCN4C(=O)CN(C)C)CC3)n2)s1 (centres undefined) | -2.86
Cc1csc(Nc2cccc(C3CN(C(=O)COc4c(C)cccc4C)CCO3)n2)n1 (centres undefined) | 22.3
